Results filed as inconclusive are left out. Unmarked numbers belong to inactive results. The source made the active and inactive calls. Calls follow the shape of the dose curve; as a rule, active = well fitted cell-killing curve with a large enough effect; inconclusive = small, poorly fitted or top-dose-only effect, or effect the other way; inactive = no such curve, though single readings can be large or run the other way.

By viability is commonly meant a read-out of living cells in per cent, often relative to untreated cells.

Experiment [1] can be described thus: Quantitative High-Throughput drug screen in 47 multiple myeloma cell lines against the NCATS MIPE library collection: KMS28PE_JCRB cell viability assay (AID 1918983). Also: nearly all actives have a fitted effect of over 35% in size. The procedure, abridged:
(§1)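 qHTS format: cells plated (500/well), pin-dosed with MIPE 4.0 compounds, kept 48 h at 37 °C. Readout was CellTiter-Glo luminescence, median RLU.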

A short description of experiment [2]: Quantitative High-Throughput drug screen in 47 multiple myeloma cell lines against the NCATS MIPE library collection: L363_DSMZ cell viability assay (AID 1918984). Also: nearly all actives have a fitted effect of over 40% in size. The conditions noted are these: L363 myeloma viability, CellTiter-Glo ATP luminescence, 48 h; viability (% of control): at 45.8 µM (top of the series). The procedure, abridged:
as §1
In general terms: Cellular ATP, detected with luciferase, serves as a proxy for viable cell number.

Experiment [3] can be described thus: Quantitative High-Throughput drug screen in 47 multiple myeloma cell lines against the NCATS MIPE library collection: OCIMY5_PLB cell viability assay (AID 1918988). Also: nearly all actives have a fitted effect of over 65% in size. The method in brief: as §1
Experiment [4] can be described thus: Quantitative High-Throughput drug screen in 47 multiple myeloma cell lines against the NCATS MIPE library collection: XG6_PLB cell viability assay (AID 1919865). Also: nearly all actives have a fitted effect of over 40% in size. The procedure, abridged:
as §1

Experiment [5] can be described thus: Quantitative High-Throughput drug screen in 47 multiple myeloma cell lines against the NCATS MIPE library collection: XG1_PLB cell viability assay (AID 1919866). Also: nearly all actives have a fitted effect of over 35% in size. The method in brief:
as §1

Experiment [6] in a line: Quantitative High-Throughput drug screen in 47 multiple myeloma cell lines against the NCATS MIPE library collection: PE2_PLB cell viability assay (AID 1919869). Also: nearly all actives have a fitted effect of over 35% in size. The procedure, abridged: as §1
Experiment [7] can be described thus: Quantitative High-Throughput drug screen in 47 multiple myeloma cell lines against the NCATS MIPE library collection: PCM6_Riken cell viability assay (AID 1919870). Also: nearly all actives have a fitted effect of over 30% in size. The method in brief:
as §1

The nature of experiment [8]: Quantitative High-Throughput drug screen in 47 multiple myeloma cell lines against the NCATS MIPE library collection: OPM2_DSMZ cell viability assay (AID 1919872). Also: nearly all actives have a fitted effect of over 30% in size. The method in brief: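 CellTiter-Glo ATP luminescence gave viability after 48 h compound treatment at 37C of 500 multiple myeloma cells per well. Normalisation used DMSO-only wells as 100% and media-only wells as 0% viability; primary qHTS of approved and investigational drugs.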

The nature of experiment [9]: Quantitative High-Throughput drug screen in 47 multiple myeloma cell lines against the NCATS MIPE library collection: OPM1_PLB cell viability assay (AID 1918989). Also: nearly all actives have a fitted effect of over 40% in size. The procedure, abridged:
as §1

A short description of experiment [10]: Quantitative High-Throughput drug screen in 47 multiple myeloma cell lines against the NCATS MIPE library collection: UTMC2_PLB cell viability assay (AID 1919868). Also: nearly all actives have a fitted effect of over 55% in size. The conditions noted are these: CellTiter-Glo ATP luminescence, 48 h; viability (% of DMSO control): at 45.8 µM (top of the series). The procedure, abridged: as §1
The nature of experiment [11]: Quantitative High-Throughput drug screen in 47 multiple myeloma cell lines against the NCATS MIPE library collection: RPMI8226_ATCC cell viability assay (AID 1919871). Also: nearly all actives have a fitted effect of over 30% in size. The method in brief:
as §1

A short description of experiment [12]: Quantitative High-Throughput drug screen in 47 multiple myeloma cell lines against the NCATS MIPE library collection: SKMM1_PLB cell viability assay (AID 1919863). Also: nearly all actives have a fitted effect of over 35% in size. The conditions noted are these: SKMM1 myeloma viability, CellTiter-Glo ATP, 48 h; viability: active compounds read low. The method in brief:
as §1

The nature of experiment [13]: Quantitative High-Throughput drug screen in 47 multiple myeloma cell lines against the NCATS MIPE library collection: U266_ATCC cell viability assay (AID 1919864). Also: nearly all actives have a fitted effect of over 35% in size. The procedure, abridged: as §1
Experiment [14] in a line: Quantitative High-Throughput drug screen in 47 multiple myeloma cell lines against the NCATS MIPE library collection: KMS28BM_JCRB cell viability assay (AID 1919874). Also: nearly all actives have a fitted effect of over 35% in size. The method in brief:
as §1

A short description of experiment [15]: Quantitative High-Throughput drug screen in 47 multiple myeloma cell lines against the NCATS MIPE library collection: KMS34_JCRB cell viability assay (AID 1918985). Also: nearly all actives have a fitted effect of over 40% in size. The procedure, abridged: as §1
Experiment [16] can be described thus: Quantitative High-Throughput drug screen in 47 multiple myeloma cell lines against the NCATS MIPE library collection: OCIMY7_PLB cell viability assay (AID 1918987). Also: nearly all actives have a fitted effect of over 65% in size. The conditions noted are these: OCI-MY7 myeloma viability, CellTiter-Glo ATP, 48 h; viability (% of DMSO): at 45.8 µM (top of the series). The procedure, abridged:
as §1

The nature of experiment [17]: Quantitative High-Throughput drug screen in 47 multiple myeloma cell lines against the NCATS MIPE library collection: KMS11_JCRBsus cell viability assay (AID 1919873). Also: nearly all actives have a fitted effect of over 50% in size. The method in brief: as §1
A short description of experiment [18]: Quantitative High-Throughput drug screen in 47 multiple myeloma cell lines against the NCATS MIPE library collection: VP6_DJ cell viability assay (AID 1919867). Also: nearly all actives have a fitted effect of over 40% in size. The procedure, abridged: as §1
Potency is read from the fitted curve at half-maximal effect.

For `CC=C(C(=CC)c1ccc(O)cc1)c1ccc(O)cc1`, the Potency entry in experiment [1] is “inactive”. Further, the Potency in experiment [2] is 13.2 µM (active); in experiment [3] it was 16.6 µM (active); in experiment [4] it was 18.7 µM (active); in experiment [5], 16.6 µM (active); in experiment [6], 20.9 µM (active); in [7], 20.9 µM (active). For the same compound, the Potency in experiment [8] is 18.7 µM (active).

For `O=C1CN2Cc3c(ccc(Cl)c3Cl)N=C2N1`, the Potency is 23.5 µM (active) in experiment [1]; 23.5 µM (active) in experiment [3]; 13.2 µM (active) in experiment [9]; 20.9 µM (active) in experiment [6]; 18.7 µM (active) in [11]. Besides, the Potency result in experiment [2] and in [10] was “inactive” throughout.

`COc1ccc(CCN(C)CCCOc2ccc(S(=O)(=O)c3[nH]c4ccccc4c3C(C)C)cc2)cc1OC`: the Potency was 16.6 µM (active) in experiment [1]; 23.5 µM (active) in [9]; 18.7 µM (active) in [13]; 26.4 µM (active) in [4]; 18.7 µM (active) in experiment [6]; 18.7 µM (active) in experiment [11]. In addition, the Potency in experiment [14] was 13.2 µM (active). For the same compound, the Potency result in experiment [2], in experiment [10] and in experiment [8] was “inactive” throughout. Further, the viability in experiment [12] was 110%.

Consider `O=C(Nc1cccc(Cl)c1)Nc1ncc(CCNc2ncnc3ccsc23)s1`, for which the Potency in experiment [1] is 5.9 µM (active); in experiment [15] it was 6.62 µM (active); in [16] it was 0.264 µM (active); in [3] it was 0.833 µM (active); in experiment [9] it was 6.62 µM (active); in experiment [12], 3.32 µM (active). Further, the Potency in experiment [13] is 16.6 µM (active); in experiment [4], 4.18 µM (active); in experiment [5] it was 1.32 µM (active); in [10] it was 0.372 µM (active); in experiment [6], 4.18 µM (active); in experiment [7] it was 5.26 µM (active). Besides, the Potency is 5.9 µM (active) in [11] and 11.8 µM (active) in experiment [17].

Regarding `CN1CC(=O)N2C(Cc3c([nH]c4ccccc34)[C@H]2c2ccc3c(c2)OCO3)C1=O` (stereo not given in full), the Potency result in [1], in [2], in experiment [9], in experiment [13], in experiment [5] and in experiment [18] was “inactive” in each case. The Potency entry in experiment [6], in experiment [8], in experiment [17] and in experiment [14] was “inactive” each time. Moreover, the viability in [12] is 129%.

With `CCNC(=O)CCCC=CC[C@@H]1[C@H](C=CC(O)CCc2ccccc2)[C@@H](O)C[C@@H]1O` (stereo not given in full), the Potency entry in experiment [1], in experiment [2], in experiment [13], in experiment [4], in experiment [5] and in experiment [18] was “inactive” each time. Also, the Potency result in experiment [10], in [6] and in experiment [7] was “inactive” throughout. Also, the Potency in experiment [3] was 26.4 µM (active); in experiment [11] it was 16.6 µM (active); in experiment [14], 3.32 µM (active).

For the compound `c1ccc(CNc2nc(N3CCOc4ccccc43)nc3c2CCCC3)cc1`, the Potency result in experiment [1], in experiment [2], in [16], in experiment [9], in experiment [13] and in experiment [4] was “inactive” in each case. Besides, the Potency result in experiment [5], in [7] and in experiment [14] was “inactive” throughout.

On to `CC(C)=CCCC(C)=CCCC(C)=CCCC(C)=CCCC(C)=CCCC(C)=CCCC(C)=CCCC(C)=CCCC(C)=CCO`, for which the Potency entry in experiment [1], in [2], in experiment [16], in [9], in experiment [4] and in [5] was “inactive” each time. The Potency result in [10], in experiment [6], in [7], in [11], in experiment [8] and in experiment [17] was “inactive” each time. Further, the Potency result in experiment [14] is “inactive”.

`COc1c(C)cnc(Cn2cnc3c(Cl)nc(N)nc32)c1C`: the Potency in [1] is 0.235 µM (active); in [2], 0.0372 µM (active); in experiment [16] it was 0.0418 µM (active); in [3], 0.0935 µM (active); in experiment [13], 0.166 µM (active); in experiment [4], 0.264 µM (active). Besides, the Potency is 0.118 µM (active) in [5]; 0.148 µM (active) in experiment [18]; 0.235 µM (active) in [6]; 0.187 µM (active) in experiment [8]; 0.0662 µM (active) in experiment [17].

`CN1C(=O)C[C@H](C(=O)N[C@@H](Cc2cnc[nH]2)C(=O)N2CCC[C@@H]2C(N)=O)NC1=O`: the Potency result in [1], in experiment [2], in [16] and in experiment [13] was “inactive” throughout. In addition, the Potency in experiment [9] is 20.9 µM (active); in [4], 10.5 µM (active); in [5], 10.5 µM (active); in [18], 10.5 µM (active); in experiment [14], 8.33 µM (active).

Consider `O=C1NC(=O)C(c2cnc3ccccn23)=C1c1cn2c3c(cccc13)CN(C(=O)N1CCOCC1)CC2`, for which the Potency entry in experiment [1], in [13] and in [14] was “inactive” in each case. Moreover, the Potency in [2] is 0.0093 µM (active); in [16], 0.0743 µM (active); in experiment [3], 0.372 µM (active); in experiment [9] it was 10.5 µM (active); in experiment [4], 1.87 µM (active); in experiment [10], 0.001 µM (active). The Potency in [7] is 7.43 µM (active); in [8] it was 0.0047 µM (active); in experiment [17] it was 0.0935 µM (active).

As to `CC(C)(C)c1nc(-c2cccc(NS(=O)(=O)c3c(F)cccc3F)c2F)c(-c2ccnc(N)n2)s1`, the Potency entry in experiment [1] and in experiment [10] was “inactive” each time. Moreover, the Potency in [2] is 16.6 µM (active); in experiment [16], 0.209 µM (active); in [3], 1.32 µM (active); in experiment [9], 18.7 µM (active); in experiment [13] it was 5.9 µM (active); in experiment [4] it was 2.96 µM (active). Also, the Potency in [5] was 10.5 µM (active); in experiment [18] it was 2.96 µM (active); in experiment [6], 5.9 µM (active); in experiment [11], 13.2 µM (active); in experiment [8], 3.32 µM (active).

Regarding `CCCCCCCCCCCCCC(=O)N[C@H](CO)[C@H](O)c1ccc([N+](=O)[O-])cc1`, the Potency in experiment [1] was 16.6 µM (active); in experiment [2] it was 16.6 µM (active); in experiment [16] it was 16.6 µM (active); in [9] it was 26.4 µM (active); in [12], 7.43 µM (active); in [4], 23.5 µM (active). Further, the Potency in experiment [5] is 20.9 µM (active); in experiment [10], 18.7 µM (active); in experiment [6], 26.4 µM (active); in [7], 20.9 µM (active); in [17] it was 23.5 µM (active). The Potency entry in experiment [13] and in experiment [8] was “inactive” throughout.

For the compound `C#C[C@]1(O)CC[C@H]2[C@H]3CCc4cc(OC)ccc4[C@H]3CC[C@@]21C`, the Potency entry in experiment [1], in experiment [2] and in [8] was “inactive” throughout. Also, the Potency is 16.6 µM (active) in [9], 16.6 µM (active) in experiment [4], 14.8 µM (active) in experiment [5] and 16.6 µM (active) in experiment [18].
